# Experimental data published in ChEMBL document CHEMBL2218924, “A broad activity screen in support of a chemogenomic map for kinase signalling research and drug discovery” (Biochem J, 2013).
# Legend:
# [1] = biological target: Insulin receptor (Homo sapiens) (UniProt P06213); conditions: at 10 µM
# [2] = biological target: Insulin receptor (Homo sapiens) (UniProt P06213); conditions: at 1 µM
# [3] = biological target: Insulin receptor (Homo sapiens) (UniProt P06213); conditions: at 10 µM; remark: listed apart in the source
# [4] = biological target: Interleukin-1 receptor-associated kinase 1 (Homo sapiens) (UniProt P51617); conditions: at 1 µM
# Sequence of Interleukin-1 receptor-associated kinase 1 (Homo sapiens) (P51617 whole entry, looked up): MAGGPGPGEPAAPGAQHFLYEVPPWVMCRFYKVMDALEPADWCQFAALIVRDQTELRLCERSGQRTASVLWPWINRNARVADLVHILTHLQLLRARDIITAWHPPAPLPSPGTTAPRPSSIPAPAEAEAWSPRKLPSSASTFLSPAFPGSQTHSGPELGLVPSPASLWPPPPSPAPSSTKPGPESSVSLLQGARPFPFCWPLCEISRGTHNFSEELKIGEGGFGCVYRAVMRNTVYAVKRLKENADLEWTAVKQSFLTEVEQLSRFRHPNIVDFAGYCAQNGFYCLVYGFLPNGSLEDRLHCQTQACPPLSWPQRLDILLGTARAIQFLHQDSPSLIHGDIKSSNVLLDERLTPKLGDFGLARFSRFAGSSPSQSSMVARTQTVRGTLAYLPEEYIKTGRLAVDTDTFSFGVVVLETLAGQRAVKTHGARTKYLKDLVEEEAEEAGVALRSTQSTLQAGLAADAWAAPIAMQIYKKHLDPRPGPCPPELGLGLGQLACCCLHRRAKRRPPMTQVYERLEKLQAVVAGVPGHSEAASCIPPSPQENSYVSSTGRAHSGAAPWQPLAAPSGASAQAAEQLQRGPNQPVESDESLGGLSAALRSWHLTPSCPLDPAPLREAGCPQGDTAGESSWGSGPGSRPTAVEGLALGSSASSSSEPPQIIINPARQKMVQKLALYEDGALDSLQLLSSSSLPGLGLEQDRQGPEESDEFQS
# [5] = biological target: Interleukin-1 receptor-associated kinase 1 (Homo sapiens) (UniProt P51617); conditions: at 10 µM
# [6] = biological target: T1, Interleukin-1 receptor-associated kinase 4 (Homo sapiens) (UniProt Q9NWZ3); conditions: at 1 µM
# T1 sequence (whole entry): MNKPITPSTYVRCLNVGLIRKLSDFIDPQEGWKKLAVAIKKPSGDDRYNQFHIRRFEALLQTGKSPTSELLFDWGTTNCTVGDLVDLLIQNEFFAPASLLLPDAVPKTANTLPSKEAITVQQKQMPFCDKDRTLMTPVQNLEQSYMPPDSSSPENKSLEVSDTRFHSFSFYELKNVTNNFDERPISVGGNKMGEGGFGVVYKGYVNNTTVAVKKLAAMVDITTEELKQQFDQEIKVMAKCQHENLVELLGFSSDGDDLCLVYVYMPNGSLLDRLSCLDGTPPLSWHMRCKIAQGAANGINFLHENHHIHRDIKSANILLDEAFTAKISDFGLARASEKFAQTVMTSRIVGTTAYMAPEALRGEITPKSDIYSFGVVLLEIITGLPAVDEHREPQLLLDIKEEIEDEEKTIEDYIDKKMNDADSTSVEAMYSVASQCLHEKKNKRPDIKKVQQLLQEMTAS
# [7] = biological target: T1, Interleukin-1 receptor-associated kinase 4 (Homo sapiens); conditions: at 10 µM
# [8] = biological target: Insulin receptor-related protein (Homo sapiens) (UniProt P14616); conditions: at 1 µM
# [9] = biological target: Insulin receptor-related protein (Homo sapiens) (UniProt P14616); conditions: at 10 µM
# [10] = biological target: T2, Tyrosine-protein kinase ITK/TSK (Homo sapiens) (UniProt Q08881); conditions: at 1 µM
# T2 sequence (whole entry): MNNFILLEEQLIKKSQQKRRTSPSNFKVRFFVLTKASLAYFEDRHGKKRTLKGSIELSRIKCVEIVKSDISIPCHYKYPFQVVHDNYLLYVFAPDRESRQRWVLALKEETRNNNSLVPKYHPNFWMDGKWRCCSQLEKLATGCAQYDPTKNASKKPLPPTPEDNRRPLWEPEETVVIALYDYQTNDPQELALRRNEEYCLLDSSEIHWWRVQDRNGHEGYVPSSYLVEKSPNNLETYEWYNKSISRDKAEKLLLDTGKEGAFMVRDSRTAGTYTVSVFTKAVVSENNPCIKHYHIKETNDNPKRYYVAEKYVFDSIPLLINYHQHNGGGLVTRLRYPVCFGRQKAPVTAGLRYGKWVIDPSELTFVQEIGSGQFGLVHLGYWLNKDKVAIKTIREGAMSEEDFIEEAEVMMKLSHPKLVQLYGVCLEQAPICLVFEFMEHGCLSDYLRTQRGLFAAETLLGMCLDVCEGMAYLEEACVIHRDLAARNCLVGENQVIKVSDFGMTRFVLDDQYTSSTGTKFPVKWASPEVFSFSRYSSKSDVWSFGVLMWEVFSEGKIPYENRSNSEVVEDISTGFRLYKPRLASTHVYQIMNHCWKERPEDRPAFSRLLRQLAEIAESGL
# [11] = biological target: T2, Tyrosine-protein kinase ITK/TSK (Homo sapiens); conditions: at 10 µM
# [12] = biological target: Tyrosine-protein kinase JAK2 (Homo sapiens) (UniProt O60674); conditions: at 1 µM
# Sequence of Tyrosine-protein kinase JAK2 (Homo sapiens) (O60674 whole entry): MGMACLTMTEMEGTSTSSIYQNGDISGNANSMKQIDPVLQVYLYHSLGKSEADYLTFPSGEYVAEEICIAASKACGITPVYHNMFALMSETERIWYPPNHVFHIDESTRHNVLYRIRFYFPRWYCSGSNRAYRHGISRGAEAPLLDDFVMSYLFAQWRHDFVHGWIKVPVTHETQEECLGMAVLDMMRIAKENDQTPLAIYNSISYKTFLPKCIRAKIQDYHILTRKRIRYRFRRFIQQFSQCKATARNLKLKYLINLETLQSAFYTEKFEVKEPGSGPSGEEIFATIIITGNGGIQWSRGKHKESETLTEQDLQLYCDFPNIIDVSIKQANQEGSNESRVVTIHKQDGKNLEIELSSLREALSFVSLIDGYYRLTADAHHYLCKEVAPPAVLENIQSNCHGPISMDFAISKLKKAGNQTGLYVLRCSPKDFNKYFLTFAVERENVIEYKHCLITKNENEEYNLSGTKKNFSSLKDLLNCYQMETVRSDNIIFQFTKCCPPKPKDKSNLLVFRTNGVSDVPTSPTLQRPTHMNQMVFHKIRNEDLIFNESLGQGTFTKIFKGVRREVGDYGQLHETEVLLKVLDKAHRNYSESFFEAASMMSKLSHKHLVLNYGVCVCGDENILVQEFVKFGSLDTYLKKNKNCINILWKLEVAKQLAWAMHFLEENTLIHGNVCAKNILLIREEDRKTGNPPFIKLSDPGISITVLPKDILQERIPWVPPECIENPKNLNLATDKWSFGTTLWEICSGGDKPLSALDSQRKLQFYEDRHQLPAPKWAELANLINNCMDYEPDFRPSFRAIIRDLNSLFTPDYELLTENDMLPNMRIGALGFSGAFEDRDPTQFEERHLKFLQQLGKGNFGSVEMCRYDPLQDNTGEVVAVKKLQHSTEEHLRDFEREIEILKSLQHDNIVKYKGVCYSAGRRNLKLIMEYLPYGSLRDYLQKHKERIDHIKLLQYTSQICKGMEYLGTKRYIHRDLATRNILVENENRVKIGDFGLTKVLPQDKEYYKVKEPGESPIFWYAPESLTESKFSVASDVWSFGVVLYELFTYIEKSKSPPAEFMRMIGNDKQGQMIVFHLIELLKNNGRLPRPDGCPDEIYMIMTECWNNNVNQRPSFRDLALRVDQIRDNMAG
# [13] = biological target: Tyrosine-protein kinase JAK2 (Homo sapiens) (UniProt O60674); conditions: at 10 µM
# [14] = biological target: T3, Tyrosine-protein kinase JAK3 (Homo sapiens) (UniProt P52333); conditions: at 1 µM
# T3 sequence (whole entry): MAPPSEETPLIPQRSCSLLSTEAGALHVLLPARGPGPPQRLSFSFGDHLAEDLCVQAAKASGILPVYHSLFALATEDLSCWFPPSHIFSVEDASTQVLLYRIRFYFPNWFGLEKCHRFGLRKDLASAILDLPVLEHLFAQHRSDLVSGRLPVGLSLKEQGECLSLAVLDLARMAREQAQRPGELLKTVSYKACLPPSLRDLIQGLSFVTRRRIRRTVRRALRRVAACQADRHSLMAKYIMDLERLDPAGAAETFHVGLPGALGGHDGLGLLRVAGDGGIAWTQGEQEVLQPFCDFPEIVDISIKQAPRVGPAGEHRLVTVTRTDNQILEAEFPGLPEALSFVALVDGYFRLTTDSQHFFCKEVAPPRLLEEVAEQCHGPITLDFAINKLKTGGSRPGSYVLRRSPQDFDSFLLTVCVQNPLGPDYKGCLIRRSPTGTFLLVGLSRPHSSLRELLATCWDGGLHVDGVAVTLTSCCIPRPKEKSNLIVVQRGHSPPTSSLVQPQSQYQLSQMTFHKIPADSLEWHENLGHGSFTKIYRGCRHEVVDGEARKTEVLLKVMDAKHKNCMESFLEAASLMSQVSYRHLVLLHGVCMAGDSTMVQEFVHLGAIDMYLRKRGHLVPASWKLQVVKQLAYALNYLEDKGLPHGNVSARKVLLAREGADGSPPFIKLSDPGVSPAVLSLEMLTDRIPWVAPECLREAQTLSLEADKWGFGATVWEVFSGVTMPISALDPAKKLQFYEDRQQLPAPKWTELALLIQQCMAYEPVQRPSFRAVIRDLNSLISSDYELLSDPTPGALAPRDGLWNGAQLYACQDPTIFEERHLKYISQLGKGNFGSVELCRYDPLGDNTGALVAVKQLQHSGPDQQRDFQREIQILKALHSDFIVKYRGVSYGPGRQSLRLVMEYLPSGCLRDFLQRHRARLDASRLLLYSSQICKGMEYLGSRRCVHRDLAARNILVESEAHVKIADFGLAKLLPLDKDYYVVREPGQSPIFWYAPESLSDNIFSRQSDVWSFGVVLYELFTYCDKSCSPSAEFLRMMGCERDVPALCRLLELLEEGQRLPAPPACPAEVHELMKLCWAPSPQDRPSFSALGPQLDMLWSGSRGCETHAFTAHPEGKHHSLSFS
# [15] = biological target: T3, Tyrosine-protein kinase JAK3 (Homo sapiens); conditions: at 10 µM
# [16] = biological target: Mitogen-activated protein kinase 8 (Homo sapiens) (UniProt P45983); conditions: at 1 µM
# Sequence of Mitogen-activated protein kinase 8 (Homo sapiens) (P45983 whole entry): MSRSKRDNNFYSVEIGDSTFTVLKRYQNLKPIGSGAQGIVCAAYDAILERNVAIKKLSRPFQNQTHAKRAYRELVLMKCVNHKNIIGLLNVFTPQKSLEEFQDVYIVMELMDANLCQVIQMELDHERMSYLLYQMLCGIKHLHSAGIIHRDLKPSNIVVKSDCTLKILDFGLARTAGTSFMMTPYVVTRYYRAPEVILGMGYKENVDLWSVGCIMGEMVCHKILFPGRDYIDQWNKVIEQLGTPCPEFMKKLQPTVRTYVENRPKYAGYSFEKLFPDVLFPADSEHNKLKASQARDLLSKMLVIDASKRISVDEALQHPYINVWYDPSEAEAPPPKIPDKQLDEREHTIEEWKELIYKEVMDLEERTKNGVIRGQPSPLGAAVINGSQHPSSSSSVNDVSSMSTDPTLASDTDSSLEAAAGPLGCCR
# [17] = biological target: Mitogen-activated protein kinase 8 (Homo sapiens) (UniProt P45983); conditions: at 10 µM
# [18] = biological target: Mitogen-activated protein kinase 9 (Homo sapiens) (UniProt P45984); conditions: at 1 µM
# Sequence of Mitogen-activated protein kinase 9 (Homo sapiens) (P45984 whole entry, looked up): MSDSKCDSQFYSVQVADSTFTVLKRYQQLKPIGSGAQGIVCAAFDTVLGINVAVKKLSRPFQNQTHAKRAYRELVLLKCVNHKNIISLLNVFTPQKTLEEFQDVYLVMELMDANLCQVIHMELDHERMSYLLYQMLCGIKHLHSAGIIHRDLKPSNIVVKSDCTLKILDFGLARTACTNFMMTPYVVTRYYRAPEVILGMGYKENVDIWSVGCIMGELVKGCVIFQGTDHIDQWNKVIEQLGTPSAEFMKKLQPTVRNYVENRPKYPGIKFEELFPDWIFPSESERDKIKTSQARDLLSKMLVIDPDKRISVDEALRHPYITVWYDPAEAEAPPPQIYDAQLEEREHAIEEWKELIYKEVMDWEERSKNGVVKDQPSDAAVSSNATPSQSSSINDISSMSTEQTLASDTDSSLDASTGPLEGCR
# [19] = biological target: Mitogen-activated protein kinase 9 (Homo sapiens) (UniProt P45984); conditions: at 10 µM
# [20] = biological target: Mitogen-activated protein kinase 10 (Homo sapiens) (UniProt P53779); conditions: at 1 µM
# Sequence of Mitogen-activated protein kinase 10 (Homo sapiens) (P53779 whole entry): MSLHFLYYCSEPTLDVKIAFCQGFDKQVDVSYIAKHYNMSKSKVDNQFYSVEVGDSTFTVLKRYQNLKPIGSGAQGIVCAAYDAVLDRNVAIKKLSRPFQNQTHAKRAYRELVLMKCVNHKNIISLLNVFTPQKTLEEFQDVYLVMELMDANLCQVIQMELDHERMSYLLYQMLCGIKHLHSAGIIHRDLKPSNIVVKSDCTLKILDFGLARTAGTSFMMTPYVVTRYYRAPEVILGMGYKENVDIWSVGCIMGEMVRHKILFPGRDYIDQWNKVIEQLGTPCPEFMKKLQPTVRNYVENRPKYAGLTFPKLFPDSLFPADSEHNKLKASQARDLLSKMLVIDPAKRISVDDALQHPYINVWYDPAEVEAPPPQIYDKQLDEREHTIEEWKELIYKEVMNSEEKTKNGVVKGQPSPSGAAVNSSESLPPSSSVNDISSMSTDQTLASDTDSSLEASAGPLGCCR
# Sequence of Insulin receptor (Homo sapiens) (P06213 28-758 limits assumed): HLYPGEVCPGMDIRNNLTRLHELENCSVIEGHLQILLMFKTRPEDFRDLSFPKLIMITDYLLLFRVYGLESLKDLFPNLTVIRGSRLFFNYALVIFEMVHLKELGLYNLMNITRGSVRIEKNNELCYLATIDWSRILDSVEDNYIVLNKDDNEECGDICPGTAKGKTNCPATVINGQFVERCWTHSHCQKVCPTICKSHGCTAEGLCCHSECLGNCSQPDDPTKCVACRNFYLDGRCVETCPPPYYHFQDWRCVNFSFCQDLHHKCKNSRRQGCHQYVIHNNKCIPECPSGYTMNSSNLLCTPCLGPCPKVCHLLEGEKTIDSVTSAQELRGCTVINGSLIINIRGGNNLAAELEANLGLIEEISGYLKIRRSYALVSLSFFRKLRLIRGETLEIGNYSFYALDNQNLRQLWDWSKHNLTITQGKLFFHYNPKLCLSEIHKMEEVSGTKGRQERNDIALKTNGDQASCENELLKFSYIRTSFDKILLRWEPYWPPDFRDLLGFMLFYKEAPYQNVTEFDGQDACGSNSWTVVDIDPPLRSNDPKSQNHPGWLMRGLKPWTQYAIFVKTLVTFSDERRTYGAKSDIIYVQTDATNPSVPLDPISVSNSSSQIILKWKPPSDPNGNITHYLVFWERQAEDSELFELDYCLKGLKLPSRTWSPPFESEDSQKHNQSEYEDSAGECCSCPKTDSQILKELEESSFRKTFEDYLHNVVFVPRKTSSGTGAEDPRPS
# Sequence of Insulin receptor (Homo sapiens) (P06213 763-1382 limits assumed): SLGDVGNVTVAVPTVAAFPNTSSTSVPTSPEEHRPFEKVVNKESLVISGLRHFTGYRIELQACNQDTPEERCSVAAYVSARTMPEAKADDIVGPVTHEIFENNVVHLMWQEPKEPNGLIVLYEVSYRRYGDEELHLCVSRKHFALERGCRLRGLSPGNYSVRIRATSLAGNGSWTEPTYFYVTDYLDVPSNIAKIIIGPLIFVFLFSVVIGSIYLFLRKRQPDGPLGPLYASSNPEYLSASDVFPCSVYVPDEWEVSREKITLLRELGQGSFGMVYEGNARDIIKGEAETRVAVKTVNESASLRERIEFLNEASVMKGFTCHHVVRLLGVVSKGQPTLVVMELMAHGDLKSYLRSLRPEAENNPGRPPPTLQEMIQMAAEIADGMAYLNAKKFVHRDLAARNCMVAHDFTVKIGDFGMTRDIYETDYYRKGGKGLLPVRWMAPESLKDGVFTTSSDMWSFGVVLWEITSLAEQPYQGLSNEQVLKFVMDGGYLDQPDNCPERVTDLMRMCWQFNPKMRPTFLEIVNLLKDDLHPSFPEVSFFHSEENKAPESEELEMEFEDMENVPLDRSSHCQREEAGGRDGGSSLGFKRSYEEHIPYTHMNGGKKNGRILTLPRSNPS
SMILES,residual activity [1],residual activity [2],residual activity [3],residual activity [4],residual activity [5],residual activity [6],residual activity [7],residual activity [8],residual activity [9],residual activity [10],residual activity [11],residual activity [12],residual activity [13],residual activity [14],residual activity [15],residual activity [16],residual activity [17],residual activity [18],residual activity [19],residual activity [20]
CO[C@H]1C[C@@H]2CC[C@@H](C)[C@@](O)(O2)C(=O)C(=O)N2CCCC[C@H]2C(=O)O[C@H]([C@H](C)C[C@@H]2CC[C@@H](O)[C@H](OC)C2)CC(=O)[C@H](C)/C=C(\C)[C@@H](O)[C@@H](OC)C(=O)[C@H](C)C[C@H](C)/C=C/C=C/C=C/1C,89%,92%,101%,74%,71%,107%,154%,126%,99%,101%,113%,101%,160%,103%,124%,107%,90%,111%,96%,108%
O=C1NC(=O)/C(=C\c2ccc3nccnc3c2)S1,94%,103%,97%,76%,35%,104%,91%,127%,58%,97%,91%,108%,94%,86%,67%,104%,87%,108%,96%,89%
Oc1ccc(Nc2nc(-c3ccc(Cl)cc3)cs2)cc1,133%,108%,103%,100%,111%,108%,97%,115%,85%,104%,95%,106%,97%,95%,122%,106%,101%,101%,113%,108%
